# Measured values taken from PubChem BioAssay AID651815 (National Center for Advancing Translational Sciences (NCATS), 2012).
# The whole screen tested about 2,100 compounds, of which about 1,100 (52%) were called active. About 29% were inconclusive and are not listed. The call rests on the fitted dose curve; in most records, active means well fitted inhibition curve with a large enough effect; inconclusive means small, poorly fitted or top-dose-only effect; inactive means no such curve, though single readings can be large or run the other way. The set was probably picked from earlier hits. The list shows a part of the results.
# Biological target: DNA dC->dU-editing enzyme APOBEC-3F (Homo sapiens) (UniProt Q8IUX4)
# Sequence (Q8IUX4 whole entry, looked up): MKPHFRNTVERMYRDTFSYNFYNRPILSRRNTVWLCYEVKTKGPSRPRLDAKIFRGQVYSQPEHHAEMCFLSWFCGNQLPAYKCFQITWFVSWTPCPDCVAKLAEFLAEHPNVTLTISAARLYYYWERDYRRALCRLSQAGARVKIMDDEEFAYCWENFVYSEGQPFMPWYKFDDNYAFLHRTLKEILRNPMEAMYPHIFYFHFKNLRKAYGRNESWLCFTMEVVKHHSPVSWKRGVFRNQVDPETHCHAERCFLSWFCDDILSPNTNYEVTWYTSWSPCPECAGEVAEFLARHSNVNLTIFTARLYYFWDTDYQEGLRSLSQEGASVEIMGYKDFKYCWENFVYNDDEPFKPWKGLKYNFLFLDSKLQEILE
# Assay: qHTS for inhibitors of Vif-A3F interactions: Cherry picks counterscreen; further: nearly all actives have a fitted effect of over 65% in size
# Conditions: HeLa A3F-eYFP/Vif cells, eYFP fluorescence, 24 h; series mostly up to 46.1 µM
# Outline: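 Rescue of Vif-driven A3F-eYFP degradation read as cellular eYFP fluorescence after 24 h compound exposure (several concentrations) in stable HeLa cells; MG132 (2 mM stock) as positive control.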
# Potency means the concentration at half of the fitted maximal effect.
row,Compound,Potency
1,O=c1[nH]c(-c2cccnc2)nc2sc(-c3ccccc3)cc12,4.44 µM (active)
2,CC1Sc2ccc(C(=O)NCc3ccccn3)cc2NC1=O (configuration not stated),inactive
3,CCOC(=O)c1ccc(Nc2nc3ccccc3nc2NS(=O)(=O)c2ccc(Cl)cc2)cc1,14.6 µM (active)
4,CCC(C)n1c(NC(=O)c2ccccc2)c(C#N)c2nc3ccccc3nc21 (configuration not stated),18.4 µM (active)
5,Cc1[nH]c2ccccc2c1/C=C/c1cc[n+](C)cc1,6.27 µM (active)
6,CCCC(=O)Nc1nc2ccc(NC(=O)c3ccccc3F)cc2s1,4.44 µM (active)
7,CC1=C(C(=O)Nc2cccc(F)c2)C(c2ccsc2)C2=C(CC(C)(C)CC2=O)N1 (configuration not stated),2.8 µM (active)
8,COc1ccc(NC(=O)C2(C)Cc3c(-c4cccc(C(N)=O)c4)ccnc3O2)cn1 (configuration not stated),12.5 µM (active)
9,CC1=C/C(=C\C=C(C#N)C#N)N(C)c2ccccc21,3.26 µM (active)
10,CCN(CC)c1ccc2cc(-c3nc4sc5c(c4c(=O)[nH]3)CCC(C(C)(C)C)C5)c(=O)oc2c1 (configuration not stated),inactive
11,COC(=O)c1ccc(NC(=O)CC2Nc3cc(C)c(C)cc3NC2=O)cc1 (configuration not stated),9.2 µM (active)
12,O=C1/C(=C/c2ccc(O)cc2)SC(=S)N1Cc1cccnc1,inactive
13,COC(=O)c1sc(N)c(C(=O)OC)c1COC(=O)c1c(C)noc1C,4.44 µM (active)
14,Cc1cc(N2CCN(c3ccc([N+](=O)[O-])c4cccnc34)CC2)c2ccccc2n1,20.6 µM (active)
15,Cc1ccc(C)c(NC(=O)Cn2cc(S(=O)(=O)Cc3cccc(Cl)c3)c3ccccc32)c1,6.51 µM (active)
16,N#Cc1c(C(F)(F)F)cc(-c2ccco2)nc1SCc1ccccn1,16.4 µM (active)
17,CCOc1cc(S(=O)(=O)NCc2ccc(OC)cc2)c(OCC)cc1-n1cnnn1,12.5 µM (active)
18,CN(C)c1ccc(/C=C(\C#N)C(=O)Nc2nc3c(s2)CCN(Cc2ccccc2)C3)cc1,0.396 µM (active)
19,CC(=O)c1c(C)oc2c1cc(NS(=O)(=O)c1ccc(Br)cc1)c1ccccc12,2.91 µM (active)
20,Cc1ccc(Cc2c(C3CCCCC3)nc3ccc(C)cn23)cc1,inactive
21,CSc1nc2ccccc2cc1/C=C(\C#N)c1cccc(C)c1,11.2 µM (active)
22,COc1cc(/C=C/c2ccnc3ccccc23)ccc1N(C)C,23.1 µM (active)
23,COc1ccccc1/C=N/NC(=O)c1cc2c(OC)c(OC)ccc2[nH]1,9.94 µM (active)
24,Cc1cc(C)cc(NC(=O)/C=C/c2ccc([N+](=O)[O-])s2)c1,16.4 µM (active)

row,Compound,Potency
1,Cc1ccc(N=Cc2c(O)n(-c3nccs3)c(=O)c3ccccc23)c(C)c1,inactive
2,O=[N+]([O-])c1cc(O)c2ncccc2c1,inactive
3,COc1ccc(N/C=C/c2nc(SC)nnc2C)cc1,18.4 µM (active)
4,COc1ccc(Nc2nc3cc(C)ccc3cc2C#N)c(OC)c1,1.58 µM (active)
5,Cc1c(C(=O)OC2CCCCC2)[nH]c2c1C(=O)CC(c1ccccc1Cl)C2 (configuration not stated),2.06 µM (active)
6,CSc1nc(N)c(C#N)c(-c2ccccc2Cl)c1C#N,inactive
7,Cc1cc(N)cc(C)c1-c1c(Br)cc(N)cc1Br,12.5 µM (active)
8,CCCOc1ccccc1C1CC(=O)Nc2cc3c(cc21)OCO3 (configuration not stated),3.96 µM (active)
9,COc1ccc2oc(=Nc3ccccc3)c(-c3nc4ccccc4[nH]3)cc2c1,20.6 µM (active)
10,O=C(CCc1ccccc1)Nc1ccc(Cl)cn1,3.96 µM (active)
11,CC(=O)Nc1ccc(NC(=O)C/C(C)=N/NC(N)=S)cc1,inactive
12,C=CCNC(=S)N/N=C(\C)c1ccc(OC)cc1,inactive
13,CCCCN(C(=O)c1ccc([N+](=O)[O-])s1)c1c(N)n(CCCC)c(=O)[nH]c1=O,inactive
14,O=[N+]([O-])c1ccc(N/N=C/c2sc(N3CCOCC3)nc2-c2ccccc2)c(S(=O)(=O)Nc2ccccc2Cl)c1,5.8 µM (active)
15,COc1cc(C=C2C(=O)c3ccccc3C2=O)cc(OC)c1OC,inactive
16,Cc1cccc(C)c1NC(=S)NC(C)CCc1ccccc1 (configuration not stated),inactive
17,COC(=O)c1sc2cc([N+](=O)[O-])cc(SCC(C)C)c2c1N,11.6 µM (active)
18,COC(=O)Cn1c(C)c(/C=C/c2cc[n+](C)cc2)c2ccccc21,9.2 µM (active)
19,COc1ccc2nc(SCC(=O)N3CC(=O)Nc4ccccc43)c(C#N)cc2c1,16.4 µM (active)
20,Cc1cc(/C=C/c2ccnc3ccccc23)ccc1N(C)C,10.3 µM (active)
21,CC(C)(C)c1ccc(C(=O)C[n+]2cccc3cc(Cl)ccc32)cc1,18.4 µM (active)
22,O=C(N=c1ccn(-c2nc3ccccc3nc2NS(=O)(=O)c2ccccc2)cc1)c1cccs1,inactive
23,Cc1ccc(C(=O)NCCn2c(N)c(C#N)c3nc4ccccc4nc32)cc1,18.4 µM (active)
